The panel holds about 79,000 compounds, 15% with a hit somewhere; the sample as a whole holds those more often. Values without a mark were called inactive. Calls of active or inactive are those of the source. Rule as the data show it: active = growth inhibition above about 70%; inactive = the rest.
How the values were obtained:
[1] = NCI Yeast Anticancer Drug Screen. Data for the rad50 strain (AID 155);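 also: 0% = growth of vehicle-only cultures of the same strain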; conditions: S. cerevisiae rad50 strain growth inhibition, stronger effect = higher value
Summary of the method: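 Relative growth inhibition (compound vs vehicle) was measured in yeast with a defined repair-gene alteration.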

[2] = NCI Yeast Anticancer Drug Screen. Data for the mec2-1 strain (AID 157); conditions: S. cerevisiae mec2-1 strain, stronger effect = higher value
Summary of the method: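 mec2-1 yeast strain, carrying an alteration in DNA damage repair or cell cycle control, was exposed to compounds; growth inhibition was measured relative to vehicle-treated controls.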

[3] = NCI Yeast Anticancer Drug Screen. Data for the sgs1 mgt1 strain (AID 161);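 also: 0% = growth of cultures given vehicle only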; conditions: S. cerevisiae sgs1 mgt1 strain, stronger effect = higher value
Summary of the method: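 This yeast growth screen uses a strain with defined DNA-repair lesions; compound-treated growth is compared with vehicle-treated growth.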

[4] = NCI Yeast Anticancer Drug Screen. Data for the cln2 rad14 strain (AID 165);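 also: 0% = growth equal to vehicle treated cultures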; conditions: S. cerevisiae cln2 rad14 strain, stronger effect = higher value
Summary of the method: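 Yeast carrying cln2 and rad14 alterations (cell cycle control and DNA damage repair) were exposed to compounds. Growth inhibition was measured against vehicle-treated controls.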

[5] = NCI Yeast Anticancer Drug Screen. Data for the bub3 strain (AID 167); conditions: S. cerevisiae bub3 mutant strain, stronger effect = higher value
Summary of the method: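 Screening used yeast with an engineered genetic alteration affecting cell cycle control. Compound-exposed cultures were compared with vehicle cultures, and reduced growth was taken as inhibition.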

[6] = NCI Yeast Anticancer Drug Screen. Data for the mlh1 rad18 strain (AID 175); conditions: S. cerevisiae mlh1 rad18 strain growth inhibition, stronger effect = higher value
Summary of the method: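 Growth inhibition of the yeast strain was measured after compound exposure and expressed relative to vehicle-treated controls. The strain carries defined defects in DNA damage repair.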

[7] = at 5.0 µM (retest, dose inferred, filed as 0.5)
[8] = at 50.0 µM (retest, dose inferred, filed as 5.0)

Question: Which results are given for `Cc1c2ncccc2cc2oc3ccccc3c(=O)c12`?
Answer: growth inhibition [1, 7]: 67%; growth inhibition [1, 8]: 9%; growth inhibition ([1]; at 50.0 µM): 62.7%; growth inhibition [2, 7]: 24%; growth inhibition [2, 8]: 78% (active); growth inhibition ([2]; at 50.0 µM): 14.8%; growth inhibition [3, 7]: 37%; growth inhibition [3, 8]: 6%; growth inhibition ([3]; at 50.0 µM): 24.4%; growth inhibition [4, 7]: 16%; growth inhibition [4, 8]: 37%; growth inhibition ([4]; at 50.0 µM): 13.8%; growth inhibition [5, 7]: 15%; growth inhibition [5, 8]: 75% (active); growth inhibition ([5]; at 50.0 µM): 19.9%; growth inhibition [6, 7]: 23%; growth inhibition [6, 8]: 10%; growth inhibition ([6]; at 50.0 µM): 68.7%

Question: With `Cc1cnc(C#N)c(C#N)n1` as the compound, how does the growth inhibition [1, 7] read?
Answer: 2%

Question: What about the growth inhibition [1, 8] of the same compound?
Answer: 10%

Question: And the growth inhibition ([1]; at 50.0 µM)?
Answer: 35.6%

Question: And the growth inhibition [2, 7]?
Answer: -1%

Question: And the growth inhibition [2, 8]?
Answer: 8%

Question: And the growth inhibition ([2]; at 50.0 µM)?
Answer: 5.9%

Question: What about the growth inhibition [3, 7] of the same compound?
Answer: 2%

Question: And the growth inhibition [3, 8]?
Answer: 7%

Question: And the growth inhibition ([3]; at 50.0 µM)?
Answer: 9.95%

Question: And the growth inhibition [4, 7]?
Answer: 0%

Question: What about the growth inhibition [4, 8] of the same compound?
Answer: 7%

Question: And the growth inhibition ([4]; at 50.0 µM)?
Answer: 12.2%

Question: And the growth inhibition [5, 7]?
Answer: -1%

Question: And the growth inhibition [5, 8]?
Answer: -1%

Question: And the growth inhibition ([5]; at 50.0 µM)?
Answer: 13.2%

Question: What about the growth inhibition [6, 7] of the same compound?
Answer: -3%

Question: What about the growth inhibition [6, 8] of the same compound?
Answer: 3%

Question: What about the growth inhibition ([6]; at 50.0 µM) of the same compound?
Answer: 18.1%

Question: Which growth inhibition [1, 7] does the source give for `COc1ccc(C(C)=O)c(OC(=O)c2ccccc2)c1OC(=O)c1ccccc1` here?
Answer: -22%

Question: And the growth inhibition [1, 8]?
Answer: 9%

Question: And the growth inhibition ([1]; at 50.0 µM)?
Answer: 5.05%

Question: What about the growth inhibition [2, 7] of the same compound?
Answer: -1%

Question: What about the growth inhibition [2, 8] of the same compound?
Answer: 7%

Question: And the growth inhibition ([2]; at 50.0 µM)?
Answer: 10.2%

Question: What about the growth inhibition [3, 7] of the same compound?
Answer: -21%

Question: What about the growth inhibition [3, 8] of the same compound?
Answer: -10%

Question: What about the growth inhibition ([3]; at 50.0 µM) of the same compound?
Answer: -12.1%

Question: And the growth inhibition [4, 7]?
Answer: 2%

Question: And the growth inhibition [4, 8]?
Answer: 11%

Question: And the growth inhibition ([4]; at 50.0 µM)?
Answer: -3%

Question: What about the growth inhibition [5, 7] of the same compound?
Answer: -10%

Question: What about the growth inhibition [5, 8] of the same compound?
Answer: -1%

Question: What about the growth inhibition ([5]; at 50.0 µM) of the same compound?
Answer: 1.15%

Question: And the growth inhibition [6, 7]?
Answer: -1%

Question: What about the growth inhibition [6, 8] of the same compound?
Answer: 4%

Question: And the growth inhibition ([6]; at 50.0 µM)?
Answer: -0.9%

Question: Which growth inhibition [1, 7] does the source give for `O=C1CC(c2ccccc2)C(c2ccccc2)CO1` (configuration not stated) here?
Answer: 85% (active)

Question: What about the growth inhibition [1, 8] of the same compound?
Answer: 99% (active)

Question: And the growth inhibition ([1]; at 50.0 µM)?
Answer: 84.9% (active)

Question: What about the growth inhibition [2, 7] of the same compound?
Answer: 35%

Question: What about the growth inhibition [2, 8] of the same compound?
Answer: 99% (active)

Question: And the growth inhibition ([2]; at 50.0 µM)?
Answer: 92.7% (active)

Question: What about the growth inhibition [3, 7] of the same compound?
Answer: 52%

Question: And the growth inhibition [3, 8]?
Answer: 98% (active)

Question: What about the growth inhibition ([3]; at 50.0 µM) of the same compound?
Answer: 91.5% (active)

Question: What about the growth inhibition [4, 7] of the same compound?
Answer: 13%

Question: And the growth inhibition [4, 8]?
Answer: 98% (active)

Question: What about the growth inhibition ([4]; at 50.0 µM) of the same compound?
Answer: 93.8% (active)

Question: And the growth inhibition [5, 7]?
Answer: 56%

Question: What about the growth inhibition [5, 8] of the same compound?
Answer: 97% (active)

Question: And the growth inhibition ([5]; at 50.0 µM)?
Answer: 94% (active)

Question: And the growth inhibition [6, 7]?
Answer: 74% (active)

Question: And the growth inhibition [6, 8]?
Answer: 99% (active)

Question: And the growth inhibition ([6]; at 50.0 µM)?
Answer: 93.7% (active)

Question: With `COc1ccc(C(c2c(O)c3ccccc3oc2=O)N2CCOCC2)c(OC)c1` (configuration not stated) as the compound, how does the growth inhibition [1, 7] read?
Answer: -4%

Question: What about the growth inhibition [1, 8] of the same compound?
Answer: 3%

Question: What about the growth inhibition ([1]; at 50.0 µM) of the same compound?
Answer: 33.4%

Question: What about the growth inhibition [2, 7] of the same compound?
Answer: -6%

Question: And the growth inhibition [2, 8]?
Answer: 19%

Question: What about the growth inhibition ([2]; at 50.0 µM) of the same compound?
Answer: 23.1%

Question: What about the growth inhibition [3, 7] of the same compound?
Answer: -4%

Question: And the growth inhibition [3, 8]?
Answer: 4%

Question: And the growth inhibition ([3]; at 50.0 µM)?
Answer: 35.6%

Question: And the growth inhibition [4, 7]?
Answer: 3%

Question: What about the growth inhibition [4, 8] of the same compound?
Answer: -3%

Question: And the growth inhibition ([4]; at 50.0 µM)?
Answer: 20.3%

Question: And the growth inhibition [5, 7]?
Answer: -2%

Question: And the growth inhibition [5, 8]?
Answer: 0%

Question: And the growth inhibition ([5]; at 50.0 µM)?
Answer: 69.2%

Question: And the growth inhibition [6, 7]?
Answer: -7%

Question: And the growth inhibition [6, 8]?
Answer: -3%

Question: And the growth inhibition ([6]; at 50.0 µM)?
Answer: 43.4%

Question: What does the source list for `CC(C)SC(=S)Nc1cc(Cl)c(Cl)cc1Cl`?
Answer: growth inhibition [1, 7]: 7%; growth inhibition [1, 8]: 85% (active); growth inhibition ([1]; at 50.0 µM): 99.5% (active); growth inhibition [2, 7]: 6%; growth inhibition [2, 8]: 86% (active); growth inhibition ([2]; at 50.0 µM): 99.5% (active); growth inhibition [3, 7]: 10%; growth inhibition [3, 8]: 98% (active); growth inhibition ([3]; at 50.0 µM): 99.5% (active); growth inhibition [4, 7]: -14%; growth inhibition [4, 8]: 91% (active); growth inhibition ([4]; at 50.0 µM): 99.3% (active); growth inhibition [5, 7]: -4%; growth inhibition [5, 8]: 49%; growth inhibition ([5]; at 50.0 µM): 98.9% (active); growth inhibition [6, 7]: 1%; growth inhibition [6, 8]: 92% (active); growth inhibition ([6]; at 50.0 µM): 99.3% (active)

Question: For `CC1([N+](=O)[O-])C(=O)C2(N3CCOCC3)CCCC2C1c1ccccc1` (configuration not stated), which growth inhibition [1, 7] is on record?
Answer: -9%

Question: What about the growth inhibition [1, 8] of the same compound?
Answer: 75% (active)

Question: And the growth inhibition ([1]; at 50.0 µM)?
Answer: -2%

Question: And the growth inhibition [2, 7]?
Answer: -7%

Question: What about the growth inhibition [2, 8] of the same compound?
Answer: 99% (active)

Question: What about the growth inhibition ([2]; at 50.0 µM) of the same compound?
Answer: -0.3%

Question: What about the growth inhibition [3, 7] of the same compound?
Answer: -1%

Question: What about the growth inhibition [3, 8] of the same compound?
Answer: 90% (active)

Question: And the growth inhibition ([3]; at 50.0 µM)?
Answer: 4.95%

Question: And the growth inhibition [4, 7]?
Answer: 1%

Question: And the growth inhibition [4, 8]?
Answer: 40%

Question: And the growth inhibition ([4]; at 50.0 µM)?
Answer: -7.7%

Question: What about the growth inhibition [5, 7] of the same compound?
Answer: -12%

Question: And the growth inhibition [5, 8]?
Answer: 98% (active)

Question: And the growth inhibition ([5]; at 50.0 µM)?
Answer: -5.2%

Question: What about the growth inhibition [6, 7] of the same compound?
Answer: 10%

Question: And the growth inhibition [6, 8]?
Answer: 96% (active)

Question: What about the growth inhibition ([6]; at 50.0 µM) of the same compound?
Answer: 7.65%

Question: What does the source list for `O=C(OCc1ccccc1)c1ccc(O)cc1`?
Answer: growth inhibition [1, 7]: 6%; growth inhibition [1, 8]: 79% (active); growth inhibition ([1]; at 50.0 µM): 96.8% (active); growth inhibition [2, 7]: -1%; growth inhibition [2, 8]: 85% (active); growth inhibition ([2]; at 50.0 µM): 98.3% (active); growth inhibition [3, 7]: 1%; growth inhibition [3, 8]: 64%; growth inhibition ([3]; at 50.0 µM): 98.5% (active); growth inhibition [4, 7]: 2%; growth inhibition [4, 8]: 39%; growth inhibition ([4]; at 50.0 µM): 85.8% (active); growth inhibition [5, 7]: 9%; growth inhibition [5, 8]: 91% (active); growth inhibition ([5]; at 50.0 µM): 97.8% (active); growth inhibition [6, 7]: 2%; growth inhibition [6, 8]: 88% (active); growth inhibition ([6]; at 50.0 µM): 99% (active)

Question: Which results are given for `c1ccc(Cn2nnc(-c3ccccc3)c2-c2ccccc2)cc1`?
Answer: growth inhibition [1, 7]: -2%; growth inhibition [1, 8]: 90% (active); growth inhibition ([1]; at 50.0 µM): 90.6% (active); growth inhibition [2, 7]: -12%; growth inhibition [2, 8]: 97% (active); growth inhibition ([2]; at 50.0 µM): 87.6% (active); growth inhibition [3, 7]: -6%; growth inhibition [3, 8]: 96% (active); growth inhibition ([3]; at 50.0 µM): 85.6% (active); growth inhibition [4, 7]: 6%; growth inhibition [4, 8]: 97% (active); growth inhibition ([4]; at 50.0 µM): 87.8% (active); growth inhibition [5, 7]: 17%; growth inhibition [5, 8]: 96% (active); growth inhibition ([5]; at 50.0 µM): 94% (active); growth inhibition [6, 7]: 14%; growth inhibition [6, 8]: 94% (active); growth inhibition ([6]; at 50.0 µM): 87.5% (active)

Reference: PubChem BioAssay (NCI)
